# Screening data: PubChem, The Scripps Research Institute Molecular Screening Center
# This is a sample that favours compounds with a hit; in the whole collection about 2.8% have one here.
# pPAFAH inh = inhibitors of human plasma PAF acetylhydrolase (pPAFAH); 330,000 tested, 1.5% active; recombinant pPAFAH, FP-rhodamine probe fluorescence polarization; inhibition, % at 3.39 µM;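 active = inhibition above the mean inhibition across the screen plus 3 SD, cut at about 25% in these data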;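 also: inhibitors block binding of the rhodamine activity-based probe so polarization drops; 0% = enzyme with DMSO and 100% = wells lacking pPAFAH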
# PME-1 inh = PME-1 (human) inhibition; Q9Y570; recombinant PME-1, FP-Rh probe fluorescence polarization; inhibition, % at 5.9 µM; 320,000 tested, 0.53% active; AID 2130;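 active = inhibition above the campaign mean of all compounds plus 3 SD, cut at about 26% in these data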;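 also: competitive labeling of PME-1 active site by serine hydrolase directed probe; 0% = PME-1 with DMSO and 100% = wells lacking PME-1 enzyme; inhibitors block probe labeling so polarization falls and inhibition rises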
# PAFAH1B2 inh = PAFAH1B2 (human) inhibition. recombinant PAFAH1B2, FP-rhodamine activity probe, fluorescence polarization. inhibition, % at 3.39 µM. 340,000 tested, 1.2% active. AID 492953;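 active = inhibition above the mean of all tested compounds plus 3 SD, cut at about 24% in these data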;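 also: 0% = enzyme with DMSO and 100% = wells lacking PAFAH1B2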
# Target sequence (P68402 whole entry, looked up): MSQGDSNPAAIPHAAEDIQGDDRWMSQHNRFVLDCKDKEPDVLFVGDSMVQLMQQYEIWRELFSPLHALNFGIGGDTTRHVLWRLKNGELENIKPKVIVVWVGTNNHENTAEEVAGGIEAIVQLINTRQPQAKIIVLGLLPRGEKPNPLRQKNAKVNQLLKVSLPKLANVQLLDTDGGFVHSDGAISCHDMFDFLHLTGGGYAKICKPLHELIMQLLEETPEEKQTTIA
# PAFAH2 FP inh = PAFAH2 (human) inhibition; inhibition, % at 3.39 µM; Q99487; recombinant PAFAH2, FP-rhodamine activity probe, fluorescence polarization; 340,000 tested, 0.99% active;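 active = inhibition above the mean over all tested compounds plus 3 SD, cut at about 30% in these data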;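 also: inhibitors block probe labeling of enzyme so polarization drops; 0% = enzyme with DMSO and 100% = wells lacking PAFAH2 protein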
# PAFAH1B3 FP inh = PAFAH1B3 (human) inhibition | Q15102 | recombinant PAFAH1B3, FP-rhodamine probe, fluorescence polarization | inhibition, % at 3.39 µM | 340,000 tested, 0.28% active;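 active = inhibition above the screen-wide average of all tested compounds plus 3 SD, cut at about 25% in these data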;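 also: 0% = enzyme with DMSO only and 100% = wells lacking PAFAH1B3 protein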
# Target sequence (Q15102 whole entry, looked up): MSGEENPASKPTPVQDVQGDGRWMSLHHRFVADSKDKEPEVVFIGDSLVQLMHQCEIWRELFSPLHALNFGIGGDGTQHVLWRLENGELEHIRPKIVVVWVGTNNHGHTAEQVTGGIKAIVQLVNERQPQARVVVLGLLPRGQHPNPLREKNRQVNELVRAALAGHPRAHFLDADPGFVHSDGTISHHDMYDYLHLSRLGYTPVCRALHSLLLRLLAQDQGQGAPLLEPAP
# Fam108B inh = blocks mouse Fam108B hydrolase in RBBP9 counter-screen. 300,000 tested, 0.33% active. recombinant Fam108B, FP-Rh probe fluorescence polarization. inhibition, % at 9.51 µM;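 active = inhibition above the screen mean inhibition plus 3 SD, computed separately per campaign, cut at about 18% in these data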;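 also: inhibitors lower polarization as less probe binds the enzyme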
# Numbers without * were called inactive; · = not tested or not shown.
SMILES,pPAFAH inh,PME-1 inh,PAFAH1B2 inh,PAFAH2 FP inh,PAFAH1B3 FP inh,Fam108B inh
CN(CC(=O)NC(=O)NC1CCCCC1)CC(=O)Nc1ccc(Cl)cc1,4.5,9.9,24.4*,1.0,1.8,·
CCOC(=O)N1CCN(C(=O)c2cccc(S(=O)(=O)Nc3ccc(Br)cc3)c2)CC1,32.1*,6.9,-1.6,0.9,1.2,2.1
CN(C(=O)COC(=O)c1ccc2c(c1)OCO2)C1CCS(=O)(=O)C1 (stereo not drawn),3.6,-0.5,-5.2,4.6,4.5,-2.1
O=C(CCNS(=O)(=O)c1ccc(Cl)cc1)N1CCCCCC1,11.9,0.9,26.6*,1.7,-4.0,0.2
Brc1ccc(CSc2nccn2-c2ccccc2)cc1,0.4,8.4,24.2*,13.1,5.1,3.0
C=C1C(=O)[C@@]23[C@H](O)C[C@@H]4C(C)(C)CC[C@H](O)[C@@]4(C)[C@@H]2CC[C@@H]1[C@H]3O,3.8,-0.5,86.0*,0.3,11.1,3.9
Cc1ccc(SCC(=O)O/N=C(\N)c2cccc([N+](=O)[O-])c2)cc1,12.8,3.0,35.8*,2.1,2.8,2.7
CC(C)(C)c1[nH]nc2c1C(C1C=CCCC1)C(C#N)=C(N)O2 (stereo not drawn),-3.0,-4.3,26.9*,6.9,-2.6,2.5
c1cc2c(cc1-c1csc(NNC3=NCCCCC3)n1)OCCO2,1.1,7.6,·,·,·,6.6
COc1ccc(C(=O)NCC(=O)OCC(=O)Nc2cc(OC)ccc2OC)cc1,-0.5,-9.1,2.7,-5.4,7.5,-2.7
O=S(=O)(Nc1ccc(Cl)cc1)c1ccc2c(c1)CCO2,31.6*,-7.4,19.7,0.2,-5.1,1.7
CCOC(=O)N1CCN(C(=O)c2cccc(S(=O)(=O)Nc3ccccc3Cl)c2)CC1,1.1,4.8,-1.1,3.8,6.2,·
Cc1ccc(C(=O)NCc2ccco2)cc1S(=O)(=O)N1CCOCC1,-4.0,-1.7,3.7,-1.6,11.5,0.2
O=C(OCc1ccc(Cl)c(Cl)c1)c1ccc[nH]1,-1.6,-9.2,5.5,46.6*,4.3,1.9
Cc1cc(C(=O)N/N=C/c2cccc([N+](=O)[O-])c2)c(C)n1-c1ccccc1,11.5,28.9*,2.6,-3.4,7.7,4.4
COc1ccccc1NC(=O)COC(=O)CCC1CCCC1,29.1*,·,4.5,17.9,7.8,·
OC1OC[C@@H](O)[C@H](O)[C@H]1O (stereo partly drawn),1.4,2.6,·,·,·,0.2
C(=N\Nc1nc2ccccc2[nH]1)/c1cccc2cccnc12,7.5,51.5*,10.5,9.7,9.0,7.3
CC(=O)Nc1ccc(N2C(=O)CSC2c2ccc([N+](=O)[O-])cc2)cc1 (stereo not drawn),4.7,3.5,10.6,4.3,-0.8,-1.2
Cc1ccc2c(CC(=O)NCc3ccc4c(c3)OCO4)coc2c1,-2.7,2.8,14.6,5.7,-3.2,0.3
Cc1ccc(C)c(NC(=O)COC(=O)Cc2ccsc2)c1,24.9*,2.6,6.9,4.8,-9.0,0.4
Cc1cc(C(C)(C)C)cc(S(=O)(=O)Nc2ccc(O)c(C(=O)O)c2)c1C,4.4,-6.3,46.9*,-4.4,-2.6,-3.6
O=C(CSc1ccc(F)cc1)NCCSc1ccccc1,5.6,3.2,28.3*,3.7,12.0,-2.7
NC(=O)NC(=O)COC(=O)c1ccc(OC(F)(F)F)cc1,3.5,-4.6,0.4,4.9,5.7,1.2
Nc1c(N2CCOCC2)cc(Cl)c2nonc12,4.7,-0.7,-2.0,-2.4,0.9,0.4
Cc1cc(SCC#N)n2nc(C)c(-c3ccccc3)c2n1,31.9*,2.7,-1.1,9.4,3.2,-3.5
O=C(COC(=O)c1ccc(Br)o1)Nc1cccc(S(=O)(=O)N2CCCCC2)c1,10.0,·,4.5,22.7,2.2,·
COc1ccc(NC(=O)CN(C)C(=O)c2cccc(S(=O)(=O)Nc3ccc(OC)cc3)c2)cc1,32.1*,3.0,-1.3,4.6,1.1,0.3
N#Cc1c(N)nc2c3c(sc(=N)c2c1N)NC(=O)CC3c1c(F)cccc1Cl (stereo not drawn),26.6*,63.5*,-16.8,3.6,1.6,11.9
